# This is a sample that favours compounds with a hit; in the whole collection about 10% have one here.
# G9a inh: inhibitors of human histone lysine methyltransferase G9a. G9a H3K9 monomethylation, AlphaScreen, 2 h. AID 504332. hit rate 8.8% among 350,000. Potency, µM (top dose mostly 102 µM), without a hit: top-dose activity, negative = inhibition, hits mostly inhibitors; also: % is scaled to controls: 0 for no effect and ±100 for the full control effect; nearly all actives have a fitted effect of over 75% in size
# Target sequence (Q96KQ7 913-1193 limits assumed): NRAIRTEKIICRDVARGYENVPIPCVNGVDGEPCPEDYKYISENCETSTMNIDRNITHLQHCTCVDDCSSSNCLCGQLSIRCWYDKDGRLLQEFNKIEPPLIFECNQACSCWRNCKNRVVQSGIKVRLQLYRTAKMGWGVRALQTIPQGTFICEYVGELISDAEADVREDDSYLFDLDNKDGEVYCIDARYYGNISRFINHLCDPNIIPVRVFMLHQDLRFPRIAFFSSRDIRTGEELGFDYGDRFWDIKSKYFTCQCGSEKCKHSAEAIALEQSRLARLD
#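 Enzyme 20 nM + cpd, 15 min RT; add b-H3K9 pep 500 nM / SAM 20 uM; 2 h RT; anti-H3K9me1 Ab 0.5 ug/mL + SA donor / anti-rabbit acceptor beads 20 ug/mL each, 10 min; AlphaScreen read.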
# BAZ2B inh: blocks human BAZ2B. Q9UIF8. AlphaScreen BAZ2B-H3K14Ac peptide displacement. Potency, µM (doses to about 114 µM), for the others: at the highest dose activity change, negative = inhibition, hits mostly inhibitors. hit rate 4.4% among 360,000. AID 504333; also: % is scaled to controls: 0 for no effect and ±100 for the full control effect; nearly all actives have a fitted effect of over 60% in size
#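 Complex of BAZ2B and biotin-H3K14Ac (50 nM apiece) forms over 30 min at RT, then faces library compounds up to 110 uM for another 30 min; AlphaScreen beads added, 20 min dark incubation, luminescence read.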
# GLS inh: glutaminase GLS (human) inhibition; AID 624170; GLS enzymatic activity, qHTS titration; O94925; Potency, µM (top dose mostly 45.5 µM), for the others: at the top dose activity change, negative = inhibition, hits mostly inhibitors; hit rate 0.21% among 410,000; also: % is scaled to controls: 0 for no effect and ±100 for the full control effect
#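 Coupled fluorescence readout: glutamate oxidase/HRP/Amplex Red detect glutamate formed by hKGA from L-glutamine (1 mM solution added). Buffer 45 mM KH2PO4 pH 8.2, 0.02% Tween-20; reads at t0 and 30 min RT.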
# HP1b chromo inh: HP1-beta chromodomain-methylated histone interaction inhibition. P83916. AlphaScreen HP1-beta / biotin-H3K9me3 peptide binding. Potency, µM (doses to about 114 µM), inactives show at the top dose activity change, negative = inhibition, usual class: inhibitors. hit rate 0.56% among 390,000. AID 540317; also: nearly all actives have a fitted effect of over 70% in size
# Target sequence (P83916 whole entry, looked up): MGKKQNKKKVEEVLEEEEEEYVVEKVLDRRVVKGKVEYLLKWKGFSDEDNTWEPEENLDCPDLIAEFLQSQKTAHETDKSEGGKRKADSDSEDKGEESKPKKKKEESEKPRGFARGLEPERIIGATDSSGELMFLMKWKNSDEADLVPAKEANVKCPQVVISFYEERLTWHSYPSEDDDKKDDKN
#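 AlphaScreen: HP1-beta (50 nM) preformed 30 min with biotin-H3(1-18)K9me3 peptide (50 nM) in PBS pH 7.4, 0.01% Tween-20. Compound added for 30 min at RT, then streptavidin donor/nickel chelate acceptor beads (10 ug/mL) for 30 min.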
# JMJD2A Tudor inh: JMJD2A Tudor domain (human) inhibition | AlphaScreen JMJD2A-Tudor / H3K4me3 peptide binding | Potency, µM (titrated, usually from 114 µM), for inactives: top-dose activity change, negative = inhibition, usual class: inhibitors | hit rate 4.4% among 390,000; also: % is scaled to controls: 0 for no effect and ±100 for the full control effect; nearly all actives have a fitted effect of over 50% in size
# Numbers without * were called inactive; ? = inconclusive; nt = not tested or not shown; ! = repeats disagree; [ ] = another dose, or the depositor's remark. Calls follow the shape of the dose curve; as a rule, active = well fitted curve in the direction sought with a large enough effect; inconclusive = small, poorly fitted or top-dose-only effect, or another doubt; inactive = no such curve, though single readings can be large; an effect the other way counts as inactive or inconclusive. Potency is read from the fitted curve at half-maximal effect.
SMILES,G9a inh,BAZ2B inh,GLS inh,HP1b chromo inh,JMJD2A Tudor inh
CCC(=O)N1CCN(c2cc3c(cc2F)c(=O)c(C(=O)O)cn3CC)CC1,nt,nt,-8%,3%,6.3µM*
O=c1c2ccccc2[se]n1-c1ccccc1,1.4µM*!,1.4µM*,6.3µM*,?,8.9µM*
CCN[C@@H](C)Cc1ccccc1,nt,nt,-11%[99.4 µM],nt,nt
CCCCn1c(O)c(/C=N/N2CCOCC2)c(=O)[nH]c1=S,45µM*,-19%,16%,50%,8%
Cc1c(N=Nc2c(O)n(-c3ccc(Br)cc3)c(=O)[nH]c2=O)c(=O)n(-c2ccccc2)n1C,nt,28µM*,14%,28%,35µM*
Cc1cc(C=C2C(=O)N(C)C(=S)N(C)C2=O)c(C)n1C1CCCCC1,35µM*,?,-2%,7%,-36%
COc1cc(OC)c(OC)cc1CNCCc1ccc2c(c1)OCO2,28µM*,?,3%,-25%,32µM*
CCOC(=O)NC(C)(C)Cc1ccc(Cl)cc1,nt,nt,-20%,nt,nt
COC(=O)C1=C(c2ccc3ccccc3c2)C[C@@H]2CC[C@H]1N2C(=O)N1CCCCC1,-3%[0.501 µM],-33%,6%,33%,-22%
C/C(=N\Nc1ccccc1)c1c(O)n(Cc2ccccc2)c(=O)[nH]c1=O,10µM*,-11%,27%,29%,?
CCc1n[nH]c(=S)n1/N=C/c1c(C)nn(-c2ccccc2)c1Cl,1.8µM*,-4%,20%,35%,?
CN1CCN(c2cccc3c2C(=O)c2ccccc2C3=O)CC1,?,?,7%,-13%,?
CCOc1ccc(-n2c(CC)nc3ccccc3c2=O)cc1,18%,11%,-12%,39%,-6%
CC(N)Cc1c[nH]c2ccc(O)cc12 (centres undefined),7.9µM*,nt,61%,39%,-17%
COc1ccc(C2CC(c3c(O)n(CCc4ccccc4)c(=O)[nH]c3=O)=NN2)cc1OC (centres undefined),56µM*,22µM*,?,38%,-29%
CC(N)Cc1cn(Cc2ccccc2)c2ccccc12 (centres undefined),?,-30%,6%,-22%,79µM*
O=C(CCN1CC=C(c2ccccc2)CC1)NCc1ccccc1,nt,nt,9%,nt,nt
COc1ccc(/C=C/C(=O)c2c(O)n(CCC3=CCCCC3)c(=O)[nH]c2=O)cc1,13%[59 µM],0%,26%,31%,-32%
Cn1c(=O)n(C)c2cc(N3CCCC3)c(NC(=O)Nc3ccccc3)cc21,-34%[59 µM],50µM*,6%,6%,-22%
CCOC(=O)C1CCN(/C=C2/C(=O)NC(=O)N(Cc3ccco3)C2=O)CC1,?,?,7.1µM*,-13%,?
Nc1ncnc2c1ncn2[C@@H]1O[C@H](COP(=O)(O)CP(=O)(O)OP(=O)(O)O)[C@@H](O)[C@H]1O,13µM*!,nt,nt,nt,nt
O=[N+]([O-])c1cc([As](=O)(O)O)ccc1O,-3%[12.7 µM],-4%,?,26%,89µM*
c1ccc(N2CC[C@@]3(CCCNC3)C2)cc1,-30%[12.7 µM],nt,nt,nt,nt
Cc1ccc(N)c(C(=O)c2ccc(Br)cc2)c1,16µM*,40µM*,1%,?,28µM*
O=C1NC(=O)C(Nc2ccc(Cl)c(Cl)c2)C(=O)N1,nt,nt,18%,13%,32µM*
SMILES,G9a inh,BAZ2B inh,GLS inh,HP1b chromo inh,JMJD2A Tudor inh
O=C1NC(=O)C(=Cc2cccc(OCCOc3ccccc3)c2)C(=O)N1,35µM*,15%,?,-5%,?
CN(C(=O)Cc1ccc(Cl)c(Cl)c1)C(CN1CCCC1)c1cccc(N=C=S)c1 (centres undefined),18µM*,nt,nt,nt,nt
O=C1NCCN2CCCC12 (centres undefined),13µM*,-8%,9%,54%,3%
COc1ccc2c(c1)CC1(CN2C)C(=O)NC(=O)N(c2ccc(F)cc2)C1=O (centres undefined),20µM*,4%,6%,55%,-22%
CCCCCCCCCCCCCC(=O)O[C@@H]1[C@@H](C)[C@@]2(O)[C@H](C=C(CO)C[C@]3(O)C(=O)C(C)=C[C@@H]23)[C@@H]2C(C)(C)C12OC(C)=O (some centres undefined),9%[59 µM],nt,nt,nt,nt
CCOC(=O)[C@]12Cc3cc(Cl)ccc3[C@H]1N(C1CCCCC1)C(=O)c1cc(OC)ccc12,nt,nt,-28%,nt,nt
Cc1ccc(OCCOc2cccc(C=C3C(=O)NC(=O)NC3=O)c2)c(C)c1,28µM*,?,-13%,68%,35µM*
O=C(O)c1ccc([N+](=O)[O-])c([N+](=O)[O-])c1,nt,nt,-23%,-13%,-21%
C=CCN(CC#CCOc1ccccc1OC)CC=C,18µM*,50µM*,nt,nt,nt
FC(F)(F)c1cccc(C2NCc3ccccc3-n3cccc32)c1 (centres undefined),?,?,-7%,4%,?
O=C1C(=O)c2ccccc2-c2ccccc21,?,?,-8%,20%,-26%
O=C(O)c1cccc2nc3ccccc3nc12,40µM*,-31%,1%,41%,-9%
O=[N+]([O-])c1cc(I)c(O)c(I)c1,6%[59 µM],nt,11%,nt,nt
O=C1NC(=O)C(=Cc2ccc(-c3ccc(S(=O)(=O)N4CCOCC4)cc3)o2)C(=O)N1,7.1µM*,-5%,-10%,45%,-22%
COc1cc(N2CCOCC2)ccc1/C=C1\C(=O)NC(=O)N(Cc2cccs2)C1=O,32µM*,1%,63%,20%,-19%
O=C1CC(N2CCC(n3c(=O)[nH]c4ccccc43)CC2)C(=O)N1c1ccc(F)cc1 (centres undefined),?,3%,-18%,28%,-10%[11.4 µM]
O=C1C(c2ccccc2)=C(N2CC2)c2ccccc21,40µM*,35µM*,5%,20µM*,45µM*
CN1C(=O)C(=Cc2cn(CC#N)c3ccccc23)C(=O)N(C)C1=O,-17%,-5%,7%,29%,-18%
CC[C@]1(O)CC[C@H]2[C@@H]3CCC4=CCCC[C@@H]4[C@H]3CC[C@@]21C,?,nt,4%,nt,nt
C=CCn1c(CSc2ccccc2[N+](=O)[O-])n[nH]c1=S,1.3µM*,40µM*,?,?,8.9µM*
CCC1CO/C(=C(\C(Cl)=C(Cl)Cl)[N+](=O)[O-])N1Cc1ccc(Cl)nc1 (centres undefined),?,79µM*,-2%,20%,-28%
CN1c2ccccc2C(NCCCCCCC(=O)O)c2ccc(Cl)cc2S1(=O)=O (centres undefined),-2%[12.7 µM],nt,4%,nt,nt
CCOc1cc2c(cc1OCC)-n1cccc1C(c1c(O)cccc1OC)NC2 (centres undefined),-12%[2.33 µM],45µM*,19%,-23%,50µM*
O=c1[nH]c2ccccc2n1C1CCN(C(CCc2ccccc2)c2nnnn2C2CCCCC2)CC1 (centres undefined),nt,nt,8%,nt,nt
Cc1ccc(/C=C2/C(=O)NC(=O)N(Cc3ccc(F)cc3)C2=O)o1,nt,-16%,nt,nt,nt
O=C(c1cccnc1)c1cc2ccccc2[nH]1,-5%[59 µM],1%,0%,35%,1%
